Screening data from PubChem.
ANO1 block: TMEM16A chloride channel inhibitors, primary screen, cell-based, HTS; Anoctamin-1 (Mus musculus), Q8BHY3; HEK293 TMEM16A/YFP iodide influx fluorescence, ionomycin; normalized B-score (activity score, 25-100; higher = stronger inhibition) at 10 µM; hit rate 1.2% among 310,000;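 active means ratio plate-corrected score three or more library SD toward inhibition, starting fluorescence score within five deviations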;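 further: score derived from kinetic fluorescence span divided by baseline fluorescence per well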
Target sequence (Q8BHY3 whole entry, looked up): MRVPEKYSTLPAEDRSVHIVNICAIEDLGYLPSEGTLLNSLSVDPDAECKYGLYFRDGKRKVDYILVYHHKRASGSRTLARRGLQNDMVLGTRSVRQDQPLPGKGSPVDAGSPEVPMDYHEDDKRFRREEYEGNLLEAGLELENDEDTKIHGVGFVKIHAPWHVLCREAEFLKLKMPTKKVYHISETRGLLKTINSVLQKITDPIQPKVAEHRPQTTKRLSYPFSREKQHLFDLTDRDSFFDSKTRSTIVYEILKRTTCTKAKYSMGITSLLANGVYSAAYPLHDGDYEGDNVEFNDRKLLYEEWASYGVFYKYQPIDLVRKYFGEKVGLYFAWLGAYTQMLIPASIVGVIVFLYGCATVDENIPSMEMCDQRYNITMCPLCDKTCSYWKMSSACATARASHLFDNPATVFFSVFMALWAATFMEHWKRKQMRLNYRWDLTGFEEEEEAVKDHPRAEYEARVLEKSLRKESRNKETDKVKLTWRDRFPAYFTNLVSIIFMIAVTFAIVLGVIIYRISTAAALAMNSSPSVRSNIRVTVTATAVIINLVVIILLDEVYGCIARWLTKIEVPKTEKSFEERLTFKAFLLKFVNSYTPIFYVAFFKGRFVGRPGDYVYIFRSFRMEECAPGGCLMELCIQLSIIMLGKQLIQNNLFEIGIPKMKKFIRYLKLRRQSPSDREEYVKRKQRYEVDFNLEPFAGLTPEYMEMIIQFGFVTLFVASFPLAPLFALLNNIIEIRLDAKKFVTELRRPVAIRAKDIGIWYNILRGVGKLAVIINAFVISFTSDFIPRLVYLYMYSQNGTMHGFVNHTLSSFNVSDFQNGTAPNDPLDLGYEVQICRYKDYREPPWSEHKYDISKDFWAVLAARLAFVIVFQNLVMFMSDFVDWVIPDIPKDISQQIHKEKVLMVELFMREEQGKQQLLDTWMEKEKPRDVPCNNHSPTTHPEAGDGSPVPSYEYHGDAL
RTF Ca sens inh: cardiac RTF calcium sensitivity inhibitors, primary screen, biochemical, IANBD-TnC fluorescence, EC70 calcium | hit rate 0.12% among 340,000 | inhibition, % at 7.15 µM | IANBD-labeled cardiac RTF, Ca2+ fluorescence | AID 493244, 2011;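 active means inhibition above the mean inhibition of all tested compounds plus 3 SD, cut at about 17% in these data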;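 further: assay run at fixed EC70 calcium of 1.6 mM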
CRFBP-R2 block: antagonists of CRF-BP/CRF-R2 complex, primary screen, cell-based, HEK293, calcium dye fluorescence, uHTS | hit rate 0.59% among 350,000 | AID 588475, 2011 | CRF-induced calcium fluorescence | inhibition, % at 11.8 µM;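 active means inhibition of the ligand-induced calcium signal above about 50% at the single tested concentration, limit read from the data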
RTF Ca sens act: cardiac RTF calcium sensitivity activators, primary screen, biochemical, IANBD-TnC fluorescence, EC20 calcium; Troponin I, cardiac muscle (Homo sapiens) + Troponin T, cardiac muscle (Homo sapiens) + …; IANBD-labeled TnC RTF fluorescence at EC20 calcium; 0% EC20 calcium, 100% full calcium; activation, % at 7.2 µM; hit rate 0.24% among 340,000; AID 493008, 2010;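 active means activation above the mean over all tested compounds plus 3 SD, cut at about 30% in these data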;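 further: rise in fluorescence read as greater calcium sensitivity of cardiac thin filaments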
ANO1 activ: TMEM16A chloride channel activators or potentiators, primary screen, cell-based, HTS | AID 623877, 2012 | Anoctamin-1 (Mus musculus), Q8BHY3 | hit rate 0.3% among 340,000 | B-score at 10 µM | HEK293 TMEM16A/YFP-H148Q/I152L, iodide quench fluorescence; active compounds read low;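 active means fluorescence-ratio B-score plate-corrected deviation score at least 3 library SD below zero, with starting fluorescence score within 5 deviations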;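 further: channel opened by trigger with iodide after compound preincubation; score built on the fluorescence ratio of max minus min over baseline; more negative score means more quench and so TMEM16A activation or potentiation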
CRFR2-BP ag: agonists of CRF-BP/CRF-R2 complex, primary screen, cell-based, HEK293, calcium dye fluorescence, uHTS. hit rate 0.46% among 350,000. AID 588473, 2011. CRF-binding protein / CRF receptor 2 complex (human). activation, % at 13.2 µM. calcium dye fluorescence (FLIPR); percent of saturating CRF peptide response;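 active means activation of at least 50%, plus an integration ratio under a set limit after plate pattern correction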
TMEM16A reconf: TMEM16A chloride channel inhibitors, confirmation, cell-based, re-confirmation; shares compounds with ANO1 block; HEK293 TMEM16A/YFP-H148Q, iodide quench fluorescence; ionomycin added to raise cell calcium; inhibition, % at 10 µM; hit rate 39% among 2,300;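 active means mean duplicate percent inhibition, scaled so buffer wells are 0 and the reference blocker 100, over three buffer SD above buffer mean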
HEK293 Ca mobil: calcium mobilization in TMEM16A/YFP HEK293 cells, confirmation, counter-screen for TMEM16A inhibitor project; shares compounds with ANO1 block; AID 652231, 2013; Fluo4 calcium mobilization; hit rate 2% among 2,300; calcium response (% of ionomycin), % at 10 µM;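 active means duplicate-averaged calcium signal over 20% of the ionomycin maximum, relative to buffer baseline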;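 further: each well's signal is peak minus trough fluorescence divided by its pre-addition baseline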
Parental YFP cnt: iodide YFP quench changes in parental YFP-HEK293, counter-screen for TMEM16A inhibitor project, cell-based; 2,300 tested, under 10 active; ionomycin; YFP ratio F(max-min)/F0 at 10 µM; AID 652233, 2013; shares compounds with ANO1 block;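 active means yellow fluorescent protein signal ratio exceeding the buffer control mean by over 5 SD of those controls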;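 further: ratio is mean of duplicate wells from kinetic YFP trace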
ClC-1 rat inh: ClC-1 chloride channel inhibition, selectivity assay for TMEM16A inhibitor project, cell-based, voltage-dependent ClC-1; ratio percent, % at 10 µM; shares compounds with ANO1 block; CHO ClC-1-YFP, iodide influx fluorescence quench; iodide control reads 0, buffer control 100; AID 652236, 2013; 2,300 tested, under 10 active;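 active means duplicate-mean ratio percent above the mean of iodide-only control wells, which defines zero, plus 5 of their SD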;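 further: higher percent means stronger block of ClC-1 iodide influx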
Large screens that a line does not name were inactive (follow-up assays come after a bar, where shown). Sampled rows, rich in hits. Any-hit rate of the full collection: about 2.4%.

CCCc1nc(SC)[nH]c(=O)c1C	none
Cc1cc(Cl)c(S(=O)(=O)N2CCCCCC2)cc1OCC(=O)NC1CCCCC1	ANO1 block 100 | TMEM16A reconf 24% | HEK293 Ca mobil inactive | Parental YFP cnt inactive | ClC-1 rat inh inactive
Cc1cc(NC(C)c2ccccc2)n2ncc(-c3ccccc3)c2n1 (configuration not stated)	ANO1 block 100 | TMEM16A reconf inactive | HEK293 Ca mobil inactive | Parental YFP cnt inactive | ClC-1 rat inh inactive
O=C(Nc1cnc2ccccn2c1=O)c1ccc(Cl)cc1Cl	none
CN(C)c1ccc(/C=N/NC(N)=S)cc1[N+](=O)[O-]	none
CCc1c(C)nc(N2CCN(c3ccccc3F)CC2)[nH]c1=O	none
CCOc1ccc(N(CC)S(=O)(=O)c2ccc3c(c2)n(C)c(=O)c(=O)n3C)cc1	ANO1 block 100 | TMEM16A reconf inactive | HEK293 Ca mobil inactive | Parental YFP cnt inactive | ClC-1 rat inh inactive
S=c1[nH]c2cc(-c3ccccc3)ccc2o1	ANO1 block 25 | TMEM16A reconf inactive | HEK293 Ca mobil inactive | Parental YFP cnt inactive | ClC-1 rat inh inactive
CCOC(=O)c1c(C)[nH]c(C(=O)OC(C)C(=O)Nc2ccccc2OC)c1C (configuration not stated)	none
Cc1nc2ccccc2c2c1CC(C(C)(Cl)Br)O2 (configuration not stated)	ANO1 block 25 | TMEM16A reconf 18.0% | HEK293 Ca mobil inactive | Parental YFP cnt inactive | ClC-1 rat inh inactive
COc1cccc(/C=C2/CN(C)CC3=C2OC(N)=C(C#N)C3c2cccc(OC)c2)c1 (configuration not stated)	none | TMEM16A reconf inactive | HEK293 Ca mobil inactive | Parental YFP cnt inactive | ClC-1 rat inh inactive
CCOc1ccc(NC(=O)Cc2ccc(S(=O)(=O)N3CCCCC3)cc2)cc1OCC	none (no result: ANO1 block)
O=C(O)c1ccc(N=Nc2c(O)[nH]c3ccc(Br)cc23)cc1	none | TMEM16A reconf 17.0% | HEK293 Ca mobil inactive | Parental YFP cnt inactive | ClC-1 rat inh inactive
CCN(CC)S(=O)(=O)c1ccc(C(=O)Nc2ccc(Cc3ccncc3)cc2)cc1	ANO1 block 100 | TMEM16A reconf 28% | HEK293 Ca mobil inactive | Parental YFP cnt inactive | ClC-1 rat inh inactive
CCN(CC)S(=O)(=O)c1cccc(C(=O)Nc2cc(C)cc(C)c2)c1	none
CCN(CC)C(=S)Oc1ccc(Cl)cc1Cl	none
CC(C)c1ccccc1OCC(=O)NCC(c1cccs1)N1CCOCC1 (configuration not stated)	ANO1 block 100 | TMEM16A reconf 34% | HEK293 Ca mobil inactive | Parental YFP cnt inactive | ClC-1 rat inh inactive
